Measurements reported in PubChem BioAssay.
Values without a mark were called inactive. Active and inactive are the calls of the source.

molecular target: Dihydroorotate dehydrogenase (quinone), mitochondrial (Plasmodium falciparum (isolate 3D7)) (UniProt Q08210); test: PfDHODH enzyme inhibitors, primary screen, biochemical, C-terminal His tag, absorbance 600 nm (AID 1175); conditions: DCIP absorbance 600 nm, higher = more signal, called active from +8 up or from −8 down;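 further: recombinant parasite enzyme with a five histidine tag at its C terminus; test concentration not given here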
Sequence (Q08210 whole entry, looked up): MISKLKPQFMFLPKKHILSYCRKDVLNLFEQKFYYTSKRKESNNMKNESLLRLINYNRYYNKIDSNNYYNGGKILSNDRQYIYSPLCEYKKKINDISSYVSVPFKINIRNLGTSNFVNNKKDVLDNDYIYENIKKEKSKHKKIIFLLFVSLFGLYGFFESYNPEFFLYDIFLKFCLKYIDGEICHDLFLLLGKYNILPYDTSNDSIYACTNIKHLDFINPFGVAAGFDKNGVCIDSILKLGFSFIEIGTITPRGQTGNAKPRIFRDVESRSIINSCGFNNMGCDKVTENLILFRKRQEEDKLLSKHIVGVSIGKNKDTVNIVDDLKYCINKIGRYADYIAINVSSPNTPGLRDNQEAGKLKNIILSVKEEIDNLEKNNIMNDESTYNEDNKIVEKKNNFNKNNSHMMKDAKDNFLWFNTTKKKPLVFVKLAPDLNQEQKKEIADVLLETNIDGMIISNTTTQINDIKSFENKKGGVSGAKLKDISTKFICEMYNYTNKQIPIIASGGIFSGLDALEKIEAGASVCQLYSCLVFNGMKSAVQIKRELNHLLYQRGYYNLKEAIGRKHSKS

SMILES | composite z-score
CC(C)c1ccc(NN2C(C(O)C(C)c3ccccc3)C=CC3C(=O)N(c4ccccc4)C(=O)C32)cc1 (stereo not given) | -0.259
CC(C)C[C@@H]1NC(=O)[C@@H]2C[C@H](C(=O)NCCCCCCNC(=O)CS)[C@H](c3ccc(O)cc3)N2C1=O | -0.283
COC(=O)Cn1c(C(=O)N(C)C)cc2c1C[C@H]1CN(C(=O)c3ccccc3)[C@@](Cc3ccccc3)(C(=O)OC)[C@@H]21 | -0.777
COCCOC(=O)N1C(=O)[C@@]2(c3cc(C#CCC(C(=O)OC)C(=O)OC)ccc31)[C@H](c1ccc(O)cc1)N1[C@H](c3ccccc3)[C@H](c3ccccc3)OC(=O)[C@H]1[C@@H]2C(=O)N1CCc2cc(OC)c(OC)cc2C1 | -0.118
Cc1ccc(S[C@]2(C(=O)NCc3ccccc3)CC(=O)N(Cc3ccccc3C(F)(F)F)[C@@H]2c2ccc(CO)cc2I)cc1 | -1.44
O=C1C2C=CC(C(O)C3CCCCC3)N(Nc3ccccc3F)C2C(=O)N1c1ccccc1 (stereo not given) | -0.572
CC[C@H]1C2=C3C(CC[C@H]4C(OCc5ccc(F)cc5C(F)(F)F)OC[C@](C)([C@@H]34)N(C(=O)OC(C)(C)C)C2)C(COC(C)=O)C1COC(C)=O (stereo not given in full) | -0.804
CC1CC/C=C\[C@H]2OC34C=CCN(CCN5CCOCC5)C(=O)[C@H]3N(C(CO)C(C)C)C(=O)[C@@H]4C2C(=O)O1 (stereo not given in full) | -3.11
COC(=O)C[C@H]1O[C@]2(C(=O)N(C)c3ccccc32)[C@@H](C)[C@@H]1[Si](C)(C)c1ccccc1 | -0.343
O=C1O[C@@H](c2ccccc2)[C@@H](c2ccccc2)N2[C@@H](c3ccc(OCCO)cc3)[C@]3(C(=O)Nc4ccc(C#CC5=CCCCC5)cc43)[C@@H](C(=O)Nc3nc4ccccc4s3)[C@H]12 | -4.05
CCCCN1CC=CC23O[C@@H]4/C=C\CCCOC(=O)C4[C@H]2C(=O)N(CCCCCCO)[C@@H]3C1=O (stereo not given in full) | -1.97
COC(=O)[C@@]1(Cc2ccc(F)cc2)[C@H]2c3cc(C(=O)N(C)C)n(CCF)c3C[C@H]2CN1C(=O)c1ccccc1 | -0.54
CCc1cccc(NC(=O)O[C@H]2[C@H](OC(=O)Nc3ccccc3-c3ccccc3)[C@H](OC(=O)Nc3ccccc3-c3ccccc3)[C@@H](OC)O[C@@H]2CO)c1 | -0.371
C=C(COC)C(=O)CC[C@H](OC(C)=O)c1ccccc1OCCO | -1.56
COC(=O)C(CC#Cc1ccc2c(c1)[C@]1(C(=O)N2)[C@H](c2ccc(OCCO)cc2)N2[C@H](c3ccccc3)[C@H](c3ccccc3)OC(=O)[C@H]2[C@@H]1C(N)=O)C(=O)OC | -1.24
COc1ccc([Si](C)(C)[C@H]2[C@H](CC(=O)N(CCO)Cc3ccccc3)O[C@@]3(C(=O)N(Cc4cccc(N5CCCCC5=O)c4)c4ccccc43)[C@@H]2C)cc1 | -1.02
COCCCNC(=O)[C@@]1(Cc2ccccc2I)c2ccccc2C(=O)N(Cc2ccccc2C(F)(F)F)[C@H]1c1ccc(CO)cc1 | 0.543
CC[C@@H](O[Si](C#C[Si](C(C)C)(C(C)C)C(C)C)(C(C)C)C(C)C)c1cn([C@H](C)c2ccccc2)nn1 | 0.308

SMILES | composite z-score
COCCOC(=O)N1C(=O)[C@@]2(c3cc(C#CCC(C(=O)OC)C(=O)OC)ccc31)[C@H](C(=O)N1CCc3cc(OC)c(OC)cc3C1)[C@H]1C(=O)O[C@H](c3ccccc3)[C@H](c3ccccc3)N1[C@@H]2c1ccccc1OCCO | -1.23
CCCNC(=O)[C@@]1(Sc2ccc(C)cc2)CC(=O)N(Cc2cc(C(F)(F)F)cc(C(F)(F)F)c2)[C@@H]1c1ccc(CO)cc1 | -0.756
Cc1ccc(S[C@]2(C(=O)NCc3ccccc3)CC(=O)N(Cc3ccccc3Cl)[C@@H]2c2ccc(CO)cc2)cc1 | 0.429
CC1(C)OB(/C=C\CC(OC(=O)c2ccncc2)c2ccccc2)OC1(C)C (stereo not given) | -0.413
COc1cc(Cc2cc3c(c(-c4ccccc4)n2)[Si](C(C)C)(C(C)C)OC3)cc(OC)c1OC | 0.021
C=CCOC(=O)[C@H]1[C@@H]2C(=O)O[C@@H](c3ccccc3)[C@@H](c3ccccc3)N2[C@@H](c2ccc(OCCOC(=O)[C@@H]3C[C@@H]4C(=O)N[C@@H](Cc5ccccc5)C(=O)N4[C@@H]3c3ccc(O)cc3)cc2)[C@]12C(=O)Nc1ccc(I)cc12 | 0.684
CC1C2C(CCCO)=CC(C3C(=O)N(C(N)=O)C(=O)C23)N1Cc1cccc(OC(F)(F)F)c1 (stereo not given) | -0.766
COC(=O)[C@@]1(Cc2ccccc2)[C@H]2c3cc(C(=O)N(C)C)n(Cc4nc5ccccc5[nH]4)c3C[C@H]2CN1C(=O)c1ccccc1 | -0.862
CO[C@H]1O[C@H](CO)[C@@H](OC(=O)Nc2cccc(F)c2)[C@H](OC(=O)Nc2ccc3c(c2)OCO3)[C@@H]1OC(=O)Nc1ccc2c(c1)OCO2 | 0.368
O=C1C2C=CC(C(O)c3ccccn3)N(Nc3ccc([N+](=O)[O-])cc3)C2C(=O)N1c1ccccc1 (stereo not given) | 0.128
CC(C)N1C(=O)[C@@]2(Cc3ccccc31)c1ccccc1C(=O)N(Cc1ccccc1C(F)(F)F)[C@H]2c1ccc(CO)cc1 | -18 (active)
CN1C2C=C(c3ccc(CO)cc3)C(C3C(=O)N(C(N)=O)C(=O)C32)C1C1CC1 (stereo not given) | 0.437
CC(C)C[C@@H]1NC(=O)[C@@H]2C[C@H](C(=O)NCCCCCNC(=O)CS)[C@H](c3ccc(O)cc3)N2C1=O | -0.24
CN(C)CCCCNC(=O)[C@H]1C[C@H]2C(=O)N[C@@H](CCCCN(C)C)C(=O)N2[C@H]1c1ccc(O)cc1 | 0.245
CCOC(=O)C[C@H]1[C@H](OC(=O)c2ccccc2-c2ccccc2)[C@@H](NC(=O)CC(C)C)c2cc(OCCCO)ccc2N1C(=O)c1ccccc1 | -0.6
CCCCCCc1nc(-c2ccc(OC)nc2)c(C)c2c1[Si](C(C)C)(C(C)C)OC2 | -3
COCCCNC(=O)[C@]1(Cc2ccccc2CN=[N+]=[N-])N=C(c2ccc(OCCCO)cc2)O[C@@H]1c1ccccc1N=[N+]=[N-] | 0.553
